From the supplement of paper PMC11732987, “Enantioselective OTUD7B fragment discovery through chemoproteomics screening and high-throughput optimisation” (Communications Chemistry, 2025)

How the values were obtained:
Test in all cases: log2 ratio of Biotin-Ahx-Ub-VS probe labelling (fragment/DMSO); higher = less target engagement (more negative = stronger competition), active = hit call of the paper (q ≤ 0.05, log2 ratio ≤ -1)
Details in all cases: compound concentration: 200 uM; treatment time: 3 h
[1] = molecular target: T1, OTUD6B (UniProt Q8N6M0)
T1 sequence (whole entry): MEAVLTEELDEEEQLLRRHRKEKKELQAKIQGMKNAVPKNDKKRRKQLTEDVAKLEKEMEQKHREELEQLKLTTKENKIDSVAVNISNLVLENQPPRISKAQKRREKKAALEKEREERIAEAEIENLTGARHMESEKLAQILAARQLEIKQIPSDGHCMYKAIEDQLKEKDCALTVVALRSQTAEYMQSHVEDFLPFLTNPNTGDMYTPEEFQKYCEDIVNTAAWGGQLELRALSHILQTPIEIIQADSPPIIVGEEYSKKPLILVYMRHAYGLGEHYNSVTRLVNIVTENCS
Outline: (§1)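 HEK293T lysate (495 µg per sample, in Tris/CHAPS/IGEPAL buffer with protease inhibitors) was treated in triplicate with fragment at 200 µM or with DMSO for 3 h. It was then treated with Biotin-Ahx-Ub-VS (0.5 µM final) for 1 h. Labelled DUBs were NeutrAvidin-enriched, digested with LysC and trypsin, and run by diaPASEF LC-MS/MS. Spectronaut label-free quantities were global-median-normalised. Values are average log2 ratios fragment/DMSO by unpaired t-test, using proteins with ≥2 unique peptides.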

[2] = molecular target: T2, OTUD7B (UniProt Q6GQQ9)
T2 sequence (whole entry): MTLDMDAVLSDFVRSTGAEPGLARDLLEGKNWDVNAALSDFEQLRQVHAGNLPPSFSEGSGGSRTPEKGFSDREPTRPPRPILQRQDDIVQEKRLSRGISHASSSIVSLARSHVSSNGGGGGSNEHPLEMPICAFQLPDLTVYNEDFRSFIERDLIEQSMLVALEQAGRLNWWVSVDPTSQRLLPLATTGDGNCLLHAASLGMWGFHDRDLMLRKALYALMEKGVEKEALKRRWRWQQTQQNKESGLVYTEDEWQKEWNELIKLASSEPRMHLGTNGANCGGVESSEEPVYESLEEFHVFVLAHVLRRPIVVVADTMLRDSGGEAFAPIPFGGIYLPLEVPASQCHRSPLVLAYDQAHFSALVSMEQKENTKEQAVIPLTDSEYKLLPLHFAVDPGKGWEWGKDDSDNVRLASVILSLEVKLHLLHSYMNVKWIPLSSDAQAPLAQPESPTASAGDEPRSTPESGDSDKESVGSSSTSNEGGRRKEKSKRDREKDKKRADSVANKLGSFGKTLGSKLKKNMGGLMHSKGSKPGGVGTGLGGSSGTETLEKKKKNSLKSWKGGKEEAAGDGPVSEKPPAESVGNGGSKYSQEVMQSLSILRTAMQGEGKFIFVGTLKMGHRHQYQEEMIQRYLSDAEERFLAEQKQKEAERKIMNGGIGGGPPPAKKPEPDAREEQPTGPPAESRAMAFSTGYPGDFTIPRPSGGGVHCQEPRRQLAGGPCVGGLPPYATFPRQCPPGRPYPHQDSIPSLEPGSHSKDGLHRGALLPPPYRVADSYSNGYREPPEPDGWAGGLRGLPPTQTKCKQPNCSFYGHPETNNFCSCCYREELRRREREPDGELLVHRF
Outline: as §1

[3] = molecular target: PRPF8 (UniProt Q6P2Q9)
Outline: as §1

[4] = molecular target: T3, PSMD7 (UniProt P51665)
T3 sequence (whole entry): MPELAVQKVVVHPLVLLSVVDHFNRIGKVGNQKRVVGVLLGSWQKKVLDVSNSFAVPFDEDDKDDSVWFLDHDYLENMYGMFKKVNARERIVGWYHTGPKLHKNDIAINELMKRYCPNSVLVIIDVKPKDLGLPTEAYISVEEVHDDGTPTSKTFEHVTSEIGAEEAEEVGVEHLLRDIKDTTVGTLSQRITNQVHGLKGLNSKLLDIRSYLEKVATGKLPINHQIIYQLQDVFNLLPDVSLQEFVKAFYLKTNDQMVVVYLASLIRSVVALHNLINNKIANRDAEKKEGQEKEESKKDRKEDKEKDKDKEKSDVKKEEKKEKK
Outline: as §1

[5] = molecular target: UCHL1 (UniProt P09936)
Outline: as §1

[6] = molecular target: T4, UCHL3 (UniProt P15374)
T4 sequence (whole entry): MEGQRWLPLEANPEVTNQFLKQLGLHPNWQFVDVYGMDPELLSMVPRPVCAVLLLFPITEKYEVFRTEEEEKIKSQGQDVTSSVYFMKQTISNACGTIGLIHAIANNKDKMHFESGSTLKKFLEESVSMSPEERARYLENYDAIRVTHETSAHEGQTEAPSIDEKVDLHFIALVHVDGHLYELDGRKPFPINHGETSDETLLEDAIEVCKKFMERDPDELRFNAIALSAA
Outline: as §1

[7] = molecular target: T5, UCHL5 (UniProt Q9Y5K5)
T5 sequence (whole entry): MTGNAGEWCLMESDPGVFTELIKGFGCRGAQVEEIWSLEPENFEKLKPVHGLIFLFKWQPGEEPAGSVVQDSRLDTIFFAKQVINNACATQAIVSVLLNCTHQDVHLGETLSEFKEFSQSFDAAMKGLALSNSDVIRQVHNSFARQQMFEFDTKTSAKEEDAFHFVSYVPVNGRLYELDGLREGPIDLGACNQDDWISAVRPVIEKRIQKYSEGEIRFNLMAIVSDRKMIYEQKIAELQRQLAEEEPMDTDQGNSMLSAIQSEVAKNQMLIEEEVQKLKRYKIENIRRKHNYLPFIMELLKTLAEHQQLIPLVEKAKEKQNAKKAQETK
Outline: as §1

[8] = molecular target: USP10 (UniProt Q14694)
Outline: as §1

[9] = molecular target: T6, USP15 (UniProt Q9Y4E8)
T6 sequence (whole entry): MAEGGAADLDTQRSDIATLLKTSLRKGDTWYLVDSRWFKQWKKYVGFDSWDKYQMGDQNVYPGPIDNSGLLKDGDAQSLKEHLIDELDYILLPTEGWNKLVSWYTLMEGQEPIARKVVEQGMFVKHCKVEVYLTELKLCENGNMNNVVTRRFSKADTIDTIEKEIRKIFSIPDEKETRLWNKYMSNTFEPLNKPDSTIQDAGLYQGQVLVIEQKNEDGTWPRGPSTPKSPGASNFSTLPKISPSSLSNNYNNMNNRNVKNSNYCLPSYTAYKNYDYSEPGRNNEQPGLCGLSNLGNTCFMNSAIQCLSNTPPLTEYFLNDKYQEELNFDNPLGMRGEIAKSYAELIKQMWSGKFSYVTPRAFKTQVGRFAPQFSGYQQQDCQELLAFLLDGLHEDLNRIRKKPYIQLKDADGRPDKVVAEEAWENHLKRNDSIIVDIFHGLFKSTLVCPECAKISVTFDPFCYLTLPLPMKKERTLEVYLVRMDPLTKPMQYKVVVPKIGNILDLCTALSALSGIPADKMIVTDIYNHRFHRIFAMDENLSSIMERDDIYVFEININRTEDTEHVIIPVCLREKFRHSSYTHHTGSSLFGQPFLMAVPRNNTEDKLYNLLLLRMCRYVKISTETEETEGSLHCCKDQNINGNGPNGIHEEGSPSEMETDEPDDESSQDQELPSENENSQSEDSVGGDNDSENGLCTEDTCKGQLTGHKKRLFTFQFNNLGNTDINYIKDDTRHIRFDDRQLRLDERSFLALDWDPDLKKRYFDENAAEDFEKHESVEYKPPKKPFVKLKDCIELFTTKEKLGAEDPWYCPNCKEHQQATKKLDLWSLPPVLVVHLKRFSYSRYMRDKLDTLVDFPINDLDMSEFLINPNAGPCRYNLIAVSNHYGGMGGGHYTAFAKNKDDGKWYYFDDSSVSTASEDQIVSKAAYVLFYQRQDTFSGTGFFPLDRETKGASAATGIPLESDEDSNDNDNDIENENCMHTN
Outline: as §1

[10] = molecular target: USP16 (UniProt Q9Y5T5)
Outline: as §1

Measured: log2 ratio of Biotin-Ahx-Ub-VS probe labelling

Sequence of USP16 (Q9Y5T5 whole entry, looked up): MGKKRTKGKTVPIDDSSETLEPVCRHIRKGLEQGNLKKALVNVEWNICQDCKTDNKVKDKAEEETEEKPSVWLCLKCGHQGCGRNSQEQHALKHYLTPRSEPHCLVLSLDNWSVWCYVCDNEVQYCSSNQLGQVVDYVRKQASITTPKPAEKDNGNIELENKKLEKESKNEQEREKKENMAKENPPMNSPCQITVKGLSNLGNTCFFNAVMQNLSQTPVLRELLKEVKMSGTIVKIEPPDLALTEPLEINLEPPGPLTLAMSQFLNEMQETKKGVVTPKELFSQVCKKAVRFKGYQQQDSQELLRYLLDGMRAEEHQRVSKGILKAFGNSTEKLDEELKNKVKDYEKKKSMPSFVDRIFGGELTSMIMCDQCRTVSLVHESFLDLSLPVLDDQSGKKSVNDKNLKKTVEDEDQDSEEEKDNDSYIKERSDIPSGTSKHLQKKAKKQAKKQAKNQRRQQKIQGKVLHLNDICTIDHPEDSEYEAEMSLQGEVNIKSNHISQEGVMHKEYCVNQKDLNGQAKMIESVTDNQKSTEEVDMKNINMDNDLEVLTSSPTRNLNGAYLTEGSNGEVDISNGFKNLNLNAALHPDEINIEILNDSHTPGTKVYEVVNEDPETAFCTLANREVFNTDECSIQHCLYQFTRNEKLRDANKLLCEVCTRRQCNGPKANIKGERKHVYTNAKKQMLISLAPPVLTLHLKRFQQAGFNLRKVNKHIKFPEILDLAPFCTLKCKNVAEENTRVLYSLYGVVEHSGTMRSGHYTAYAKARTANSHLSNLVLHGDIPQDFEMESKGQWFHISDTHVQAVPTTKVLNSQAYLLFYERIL
Sequence of USP10 (Q14694 whole entry): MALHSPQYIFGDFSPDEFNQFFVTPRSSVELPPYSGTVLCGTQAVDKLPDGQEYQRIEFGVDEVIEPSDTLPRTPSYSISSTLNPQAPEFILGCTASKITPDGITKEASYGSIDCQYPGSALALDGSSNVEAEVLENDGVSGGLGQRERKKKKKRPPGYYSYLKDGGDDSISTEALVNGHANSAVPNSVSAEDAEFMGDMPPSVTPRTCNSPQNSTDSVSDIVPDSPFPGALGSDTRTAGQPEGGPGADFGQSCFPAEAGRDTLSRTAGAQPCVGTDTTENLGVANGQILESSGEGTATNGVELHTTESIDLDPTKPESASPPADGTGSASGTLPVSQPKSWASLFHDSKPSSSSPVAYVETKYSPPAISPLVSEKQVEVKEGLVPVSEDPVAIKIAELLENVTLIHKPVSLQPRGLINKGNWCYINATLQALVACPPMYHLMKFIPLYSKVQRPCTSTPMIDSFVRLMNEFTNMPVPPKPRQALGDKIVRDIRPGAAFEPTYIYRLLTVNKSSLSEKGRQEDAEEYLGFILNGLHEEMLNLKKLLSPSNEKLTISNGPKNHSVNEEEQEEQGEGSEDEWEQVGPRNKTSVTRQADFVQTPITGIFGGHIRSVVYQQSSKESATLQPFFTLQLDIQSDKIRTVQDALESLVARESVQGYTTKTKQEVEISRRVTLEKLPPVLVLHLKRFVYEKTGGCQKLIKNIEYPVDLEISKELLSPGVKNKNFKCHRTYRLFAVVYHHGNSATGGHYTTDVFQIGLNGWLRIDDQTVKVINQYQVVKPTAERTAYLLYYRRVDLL
Sequence of UCHL1 (P09936 whole entry, looked up): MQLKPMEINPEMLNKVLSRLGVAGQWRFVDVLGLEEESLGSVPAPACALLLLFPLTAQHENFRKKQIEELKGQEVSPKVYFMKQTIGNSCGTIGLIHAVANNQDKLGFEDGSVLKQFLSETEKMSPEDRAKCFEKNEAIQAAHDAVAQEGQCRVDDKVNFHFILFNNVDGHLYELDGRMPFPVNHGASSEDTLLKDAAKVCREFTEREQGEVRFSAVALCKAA

CC(NC(=O)CCl)c1ccc2[nH]ncc2c1 (stereo not given)
inactive: [1] -0.241 | [3] -0.0557 | [4] -0.245 | [6] 0.289 | [7] -0.328 | [8] -0.179 | [9] -0.271 | [10] -0.601
active: [2] -1.52 | [5] -1.1
